# Shiga toxin inh: Shiga toxin inhibition | inhibition, % at 38.7 µM | actives 9.2% (n = 290,000) | AID 2315 | Vero cells, Shiga toxin protein synthesis inhibition reporter; in the data active = inhibition mostly above about 28%, no sharp cut-off; inactive = mostly below about 43%; also: 0% is about no effect
# NS1 function inh: influenza NS1 inhibition | Potency, µM (series often up to 46.1 µM), for inactives: at the top dose activity, positive = more growth | actives 0.4% (n = 270,000); calls by dose curve; also: potency is read from the fitted curve at half-maximal effect; actives are rising curves; nearly all actives have a fitted effect of over 50% in size
#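 In this qHTS, NS1 from influenza A is expressed in budding yeast, where it slows growth. Cells are switched from glucose to 2% galactose medium (pH 6.0, -URA), treated with compound, and growth recovery is read at OD600.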
# Pf growth 96h: inhibits malaria parasite growth, 96 h. P. falciparum luciferase reporter growth, 96 h. Potency, µM (series often up to 28.7 µM), for inactives: at the highest dose activity change, negative = inhibition, actives largely listed as inhibitors. actives 6.9% (n = 320,000). AID 504834; also: potency is read from the fitted curve at half-maximal effect; % is scaled to controls: 0 for no effect and ±100 for the full control effect
#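 Readout is luminescence from an integrated firefly luciferase in P. falciparum. Red cells, 2% hematocrit and 0.05% parasitemia final, were cultured with compound through two parasite generations (96 hours) at 37 C, 5% CO2.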
# Cycloheximide cs: counter-screen for Shiga toxin inhibitors: cycloheximide protein synthesis inhibition; cell reporter, cycloheximide protein synthesis inhibition counterscreen; max response, %; actives 12% (n = 300,000); AID 2314; in the data active = max response mostly above about 13%, no sharp cut-off; inactive = mostly below about 14%; also: read at 38.3 µM for the half of the compounds with a filed dose; 0% is about no effect
# Pf growth 48h: P. falciparum growth inhibition at 48 hours (one generation); actives 5.9% (n = 310,000); Potency, µM (doses to about 28.7 µM), inactives show at the highest dose activity change, negative = inhibition, actives largely listed as inhibitors; AID 504832; P. falciparum luciferase growth in erythrocytes, 48 h; also: potency is read from the fitted curve at half-maximal effect; % is scaled to controls: 0 for no effect and ±100 for the full control effect
#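 Read-out is firefly luciferase luminescence from an integrated reporter in P. falciparum, so falling signal marks reduced parasite growth. Infected erythrocytes were at 2% hematocrit and 0.1% parasitemia (final) in Albumax-supplemented RPMI 1640.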
# * = called active by the depositor; i = inactive; ? = inconclusive; / = no result given; [ ] = dose if it differs, or a comment. Compounds with a hit are over-represented: about 21% of the library has one in this group of screens. Unless noted, calls follow the shape of the dose curve; as a rule, active = well fitted inhibition curve with a large enough effect; inconclusive = small, poorly fitted or top-dose-only effect, or another doubt; inactive = no such curve, though single readings can be large or run the other way.
SMILES,Shiga toxin inh,NS1 function inh,Pf growth 96h,Cycloheximide cs,Pf growth 48h
NC(=S)Nc1cccc2cc3ccccc3cc12,78*,-218%,46%,43*,39%
Cc1ccccc1CSCC(=O)Nc1ccccc1F,/,-20%,?,44*,26%
COc1ccc(-c2nc(CS(=O)CC(=O)NC3CCCC(C)C3C)c(C)o2)cc1OC (centres undefined),-12,0%,12µM*,-10,-14%
CC(=O)NC(=S)Nc1ccc(NC(=S)NC(=O)/C=C/c2ccco2)cc1,-12,16%,7%,-3,2%
Cc1ccc(C)c(-c2nn(-c3cc(N4CCN(CCO)CC4)ccc3[N+](=O)[O-])c(=O)c3ccccc23)c1,-7,-4%,?,-4,?
CCCCn1c(N)c(N(CCC(C)C)C(=O)CC2CCCC2)c(=O)[nH]c1=O,/,/,3%,/,-1%
COc1cc(OC)cc(C(=O)NCCCN2CCN(CCCNC(=O)c3cc(OC)cc(OC)c3)CC2)c1,20,6%,?,-4,?
CSc1nsc(SC)c1C(=O)NC(=O)Nc1cccnc1,-2,-5%,2%,1,8%
CCCn1cc(CN2CCCC(C(=O)c3ccc4c(c3)OCO4)C2)c(C)n1 (centres undefined),13,1%,-24%,-3,-1%
OCCC1CN(Cc2cccn2-c2ccccn2)CCN1Cc1ccccc1 (centres undefined),-16,2%,?,1,44%
COc1ccc(CCNC(=O)C(=O)NCC2OCCN2S(=O)(=O)c2ccc3c(c2)OCCO3)cc1OC (centres undefined),-19,1%,12µM*,-1,?
CN(C(=S)NC(=O)c1ccc(Cl)cc1)C1CCCCC1,72*,3%,10µM*,50*,?
Cc1cccc(NC(=O)C(=O)NCCCc2ccccc2)c1,51*,3%,-22%,50*,62%
COC(=O)C1CCN(c2nc3ccccc3nc2C(C#N)C(=O)NCCc2ccccc2)CC1 (centres undefined),76,-8%,15µM*,11,-2%
CCOc1cccc(CNCCc2c(C)[nH]c3ccc(OC(F)(F)F)cc23)c1O,-14,8%,?,-7,1.9µM*
CCC1(c2ccccc2)NC(=O)N(CC(=O)Nc2ccc(S(=O)(=O)Nc3ncccn3)cc2)C1=O (centres undefined),/,/,21%,/,7%
Cn1c(=O)[nH]c(=O)c2c1nc(N1CCOCC1)n2CCN1CCOCC1,-8,11%,-11%,2,1.9µM*
COc1ccc(C(=O)O/N=C(\N)c2ccncc2)cc1OC,25,-4%,?,15*,?
Brc1ccc(C2=CC(c3ccco3)n3nnnc3N2)cc1 (centres undefined),57*,4%,11%,16*,25%
CN(C)c1ccc(/C=N/n2ncc3ccccc32)cc1,98*,-10%,?,39*,233%
Cc1cccnc1NC(=O)/C=C/c1ccc2c(c1)OCO2,85*,-7%,10µM*,50*,239%
O=C(Nc1cc(Cl)cc(Cl)c1)Nc1cnccn1,-9,8%,73%,-3,?
O=C(Nc1ccccc1)c1sccc1Oc1ccc([N+](=O)[O-])cc1F,-6,/,-20%,14,?
Cc1ccc(S(=O)(=O)N(C)CC(=O)OCC(=O)N2CCN(c3ccccc3)CC2)cc1,2,-34%,-7%,1,3%
COc1ccc(Cc2noc(CN(C)Cc3ccc(-n4cccn4)cc3)n2)cc1OC,-16,-6%,2.1µM*,-3,-15%
SMILES,Shiga toxin inh,NS1 function inh,Pf growth 96h,Cycloheximide cs,Pf growth 48h
O=C(N/N=C/c1cccc(F)c1)c1c(O)c2c([nH]c1=O)CCCC2,36*,21%,86%,26*,84%
CN(CC(=O)Nc1ccc(S(=O)(=O)N2CCCC2)cc1)Cc1ccc(Cl)cc1,-3,-19%,8.3µM*,2,?
O=C1c2ccccc2C(=O)N1CCCC[C@]12Cc3ccccc3C(O1)c1c(c3ccccc3oc1=O)O2,i,17%,?,-2,?
CC1=C(C)CC(C(=O)NNC(=O)c2csc(C)c2C)C(C(=O)O)C1 (centres undefined),79*,13%,-3%,21*,2%
COc1ccc(/C=C/c2nc(-c3ccccc3)cc(=O)[nH]2)cc1,-10,-9%,3%,1,?
Cc1nn(CC(=O)N2CCN(C34CC5CC(CC(C5)C3)C4)CC2)c(C)c1[N+](=O)[O-],-12,12%,?,-1,1%
N[C@@H](CO)c1cn([C@@H](Cc2cc3ccccc3[nH]2)C(=O)N2CCNCC2)nn1,-8,-2%,64%,-4,53%
COc1ccc(C(=O)N2CCN(c3ccc(F)cc3)CC2)cc1S(=O)(=O)NC1CC1,/,/,84%,/,96%
O=C(C1=C[C@H](c2ccc(C(F)(F)F)cc2)C[C@H](OCc2ccc(CO)cc2)O1)N1CCN(Cc2ccc3c(c2)OCO3)CC1,27,-4%,3.7µM*,-1,?
C/C(=N\Nc1cccc2cccnc12)c1ccc(C)cc1,93*,8%,400%,31*,344%
Cc1cc(C)cc(C(=O)NCCCc2ccccc2)c1,11,-7%,0%,21,46%
Cc1cccc(N=C2NN=C(c3ccc4c(c3)OCCO4)CS2)c1,93*,-3%,-82%,27*,-83%
Cc1ccc(-n2nnnc2SCC(=O)c2cc(C)n(CC3CCCO3)c2C)cc1 (centres undefined),5,-5%,1.5µM*,-2,?
O=c1[nH]c(=O)n(-c2ccccc2)c(O)c1/C=C1/C(c2ccccc2)=Nc2ccccc21,30*,-31%,9.3µM*,48*,?
O=S(=O)(Nc1nc(-c2ccccc2)cs1)c1cc(Cl)ccc1Cl,-5,-74%,-14%,-1,13%
CC(=O)N1N=C(c2ccc(Cl)cc2)CC1c1ccc([N+](=O)[O-])cc1 (centres undefined),29,5%,-89%,1,15%
CCc1nc2ccccc2c(NC(=O)CN2CC(C)CC(C)C2)c1C (centres undefined),-11,11%,9.3µM*,-4,-21%
O=C(CN1C(=O)CC(c2ccccc2)=Nc2ccccc21)NCc1ccco1,19,10%,17%,7,6%
O=C1CS/C(=N/N=C2C3CC4CC(C3)CC2C4)N1,2,8%,13µM*,2,6%
Cc1ccn2cc(C(=O)NCc3ccco3)nc2c1,58*,/,4%,25*,84%
O=c1[nH]c(C2CCN(S(=O)(=O)c3ccc4c(c3)OCCO4)CC2)nc2c1nnn2Cc1ccc(F)cc1,-7,25%,7%,2,1.5µM*
Cc1ccnc(NC(=S)NC(=O)/C=C/c2ccco2)c1,138*,-13%,30%,70*,136%
O=C(COC(=O)c1ccc[nH]c1=O)NCC1CCCO1 (centres undefined),-2,-3%,13%,4,3%
COc1cc(/C=N/NS(=O)(=O)c2ccc(C)cc2)ccc1OCc1ccc(C(=O)O)cc1,146*,/,-6%,42*,i
CC(C)Cc1ccc(CN2CCCC(NC(=O)c3ccoc3)C2)cc1 (centres undefined),32,3%,64%,2,10µM*
O=C(O)c1cc(-c2c[nH]c3ccccc23)nc2ccc3ccccc3c12,26,/,0%,7,247%
COc1cc(C(CCN2CCCC(C)C2)c2c(OC)cc(OC)c3c(-c4ccccc4)cc(=O)oc23)cc(OC)c1OC (centres undefined),-18,-32%,2.9µM*,-9,7.4µM*
O=C(COC(=O)C1CCCCC1)Nc1cc([N+](=O)[O-])ccc1F,-13,/,3%,-3,18%
